Compound activity as filed in PubChem.
In the library only some 5% were active in any assay of this set; here they are far more common.
SENP7 block = SENP7 protease inhibition; inhibition, % at 5 µM; actives 1.5% (n = 330,000); Q9BQF6; recombinant SENP7, Z-RLRGG-aminoluciferin luminescence, 40 min;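 active = inhibition above about 50% at the single test dose, limit read from the data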
AHR act = activators of human aryl hydrocarbon receptor; P35869; AHR-responsive luciferase reporter cells, luminescence; activation, % at 5 µM; actives 2.5% (n = 320,000); AID 2796; in the data active = activation above about 47%
SENP8 block-1 = blocks the human protease SENP8; Q96LD8; purified SENP8, Z-RLRGG-aminoluciferin cleavage, luminescence; inhibition, % at 10 µM; actives 1.2% (n = 330,000); in the data active = inhibition above about 50%
Target sequence (Q96LD8 whole entry, looked up): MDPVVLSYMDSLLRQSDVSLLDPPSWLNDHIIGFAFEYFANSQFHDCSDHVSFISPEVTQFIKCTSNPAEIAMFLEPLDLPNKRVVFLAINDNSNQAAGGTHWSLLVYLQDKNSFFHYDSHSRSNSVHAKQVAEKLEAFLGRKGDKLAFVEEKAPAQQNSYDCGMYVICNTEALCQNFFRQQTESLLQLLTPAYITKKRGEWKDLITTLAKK
SENP6 inh = SENP6 protease inhibition; Recombinant SENP6 catalytic domain, aminoluciferin luminescence; inhibition, % at 10 µM; actives 1.8% (n = 330,000);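 active = inhibition above about 50% at the single tested dose, limit read from the data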
EBI2 block = EBI2 (human) antagonism | AID 651636 | P32249 | actives 0.81% (n = 360,000) | inhibition, % at 5 µM | EBI2 beta-arrestin recruitment, luminescence, 7a,25-OHC stimulated; in the data active = inhibition above about 38%;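 also: enzyme fragment complementation signal reports receptor beta-arrestin coupling in cells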
Target sequence (P32249 whole entry, looked up, the tested form may be a part): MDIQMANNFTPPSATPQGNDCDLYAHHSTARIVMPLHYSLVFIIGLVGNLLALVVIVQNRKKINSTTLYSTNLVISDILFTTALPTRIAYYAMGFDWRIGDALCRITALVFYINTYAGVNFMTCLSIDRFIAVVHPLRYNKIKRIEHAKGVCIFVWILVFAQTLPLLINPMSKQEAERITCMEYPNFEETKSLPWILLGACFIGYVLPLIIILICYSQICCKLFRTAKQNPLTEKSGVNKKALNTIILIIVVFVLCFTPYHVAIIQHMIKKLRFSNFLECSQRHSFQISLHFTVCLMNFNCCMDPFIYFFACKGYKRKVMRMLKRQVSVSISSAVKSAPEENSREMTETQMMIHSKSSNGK
SENP8 block-2 = blocks human SENP8 cleavage of Nedd8 substrate; inhibition, % at 20 µM; Q96LD8; actives 0.64% (n = 360,000); AID 602440; recombinant SENP8, Nedd8 substrate fluorescence; in the data active = inhibition mostly above about 40%, no sharp cut-off; inactive = mostly below about 27%
AHR act cf = human AHR activation, confirmation; activation, % at 9 µM; shares compounds with AHR act; human cells, AHR-responsive luciferase reporter, luminescence; actives 87% (n = 2,300); in the data active = activation above about 49%;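 also: HepG2 hepatoma cells carrying a DRE-driven firefly luciferase reporter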
PXR counter = PXR activation, counter-screen for AHR activators; shares compounds with AHR act; actives 88% (n = 2,300); AID 434939; cell-based PXR reporter, luciferase luminescence; activation, % at 11.6 µM; in the data active = activation above about 11%;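 also: human hepatoma DPX-2 cells expressing full-length human PXR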
EBI2 conf = confirmation of human EBI2 receptor antagonists | actives 29% (n = 2,400) | shares compounds with EBI2 block | EBI2 beta-arrestin luminescence, 7a,25-OHC antagonism | inhibition, % at 5 µM | AID 651997;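 active = inhibition of at least 50%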
EBI2 agonist = counter-screen for EBI2 antagonists: EBI2 agonist activity | shares compounds with EBI2 block | 2,400 tested, under 10 active | AID 652000 | activation, % at 5 µM | EBI2-expressing cells, agonist mode, luminescence, 60 min; 0% vehicle, 100% 7α,25-dihydroxycholesterol control;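 active = activation of at least 50%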
bGal counter = beta-galactosidase inhibition counter-screen | shares compounds with EBI2 block | AID 652176 | actives 1% (n = 2,400) | purified beta-galactosidase, luminescent Galacton Star, 15 min | inhibition, % at 5 µM;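 active = replicate-average signal at least 3 plate SD below neutral wells, shown as high inhibition, flagging enzyme-inhibiting false positives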;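 also: higher means stronger loss of beta-gal luminescence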
A number is an active result; n = inactive; x = not tested or not shown.

SMILES | SENP7 block | AHR act | SENP8 block-1 | SENP6 inh | EBI2 block | SENP8 block-2 | others
O=C(O)c1c[nH]c2ccc(S(=O)(=O)N(CCCl)CCCl)cc12 | n | n | n | n | n | n
CCOC(=O)[C@]12Cc3cc(Cl)ccc3[C@H]1N(C)C(=O)c1ccccc12 | x | x | x | x | n | n
CC1(C)C2([N+](=O)[O-])CN3CN(C2)CC1([N+](=O)[O-])C3 | n | n | n | n | n | n
NC(=O)Nc1ccc(C(=O)OCC(=O)Nc2ccc(Cl)cc2C(=O)c2ccccc2)cc1 | n | 93.3 | n | n | n | n | AHR act cf=n;PXR counter=14.3
COc1ccccc1-n1c(CNCC2CCCO2)nc2ccccc2c1=O (configuration not stated) | n | 81.3 | n | n | n | n | AHR act cf=48.4;PXR counter=37.5
Nc1c(C(=O)OCc2ccccc2)c2nc3ccccc3nc2n1Cc1cccs1 | n | n | n | n | 50.2 | n | EBI2 conf=n;EBI2 agonist=n;bGal counter=n
Cc1nn(-c2ccccc2)c2c1C(c1ccc3c(c1)OCO3)SCC(=O)N2 (configuration not stated) | n | n | n | n | n | n
CCCCS(=O)(=O)N1CCN(C(=N)N[N+](=O)[O-])CC1 | n | n | n | n | n | n
Cc1ccc(C(C)C)c(OCC(=O)N2CCN(Cc3nc4cc([N+](=O)[O-])ccc4n3C)CC2)c1 | n | n | n | n | n | n
CC(C)OCC(O)CN1CC2C[C@@H](C1)Cn1c2cccc1=O (some centres not stated) | n | n | n | n | n | n
O=C1/C(=C/c2ccccc2)C[C@@]2(O)[C@H]3Cc4ccc(O)c5c4[C@@]2(CCN3CC2CC2)C1O5 (some centres not stated) | n | n | n | n | 54.6 | n
CC1(C)OC1COc1c2occc2cc2ccc(=O)oc12 (configuration not stated) | n | n | n | n | n | n
CC(=O)CC(=O)C1C(=O)N(C)C(=O)N(C)C1=O | n | n | n | n | n | n
CCC(C)OC(=O)c1c(N)n(Cc2cccs2)c2nc3ccccc3nc12 (configuration not stated) | n | n | n | n | 44.4 | n | EBI2 conf=n;EBI2 agonist=n;bGal counter=n
COC(=O)C1=C(c2ccc(S(C)(=O)=O)cc2)C[C@@H]2CC[C@H]1N2C(=O)NC1CCCCC1 | n | n | n | n | n | n
CC(C)=CCOc1c2occc2cc2ccc(=O)oc12 | n | 114.4 | n | n | n | n | AHR act cf=86.1;PXR counter=77.9
BrCC1C[n+]2c(SCc3ccccc3)nc3sc4c(c3c2O1)CCCC4 (configuration not stated) | n | n | n | n | n | n
CC(C)(C)c1cc(C=C(C#N)C#N)cc(C(C)(C)C)c1O | n | n | n | n | n | 39.9
NN=C(N)N | n | 53.3 | n | n | n | n
NC(Cc1ccc(O)cc1)C(=O)NN=Cc1ccc(N(CCCl)CCCl)cc1 (configuration not stated) | x | x | x | x | n | n
CCc1c(C)nc(N)nc1N1N=C1SCC(N)=O | n | n | n | n | n | n
O=C(COc1ccccc1)c1cn(Cc2ccccc2)c2ccccc12 | n | 84.2 | n | n | 45.6 | n | AHR act cf=66.2;PXR counter=103.4;EBI2 conf=n;EBI2 agonist=n;bGal counter=n
COc1ccc2c(c1)/C(=C/c1cnc[nH]1)C(=O)N2 | n | 248.3 | n | n | n | n | AHR act cf=49.2;PXR counter=14.9
Cc1cccc(N2CCc3c2nc2ccccc2c3N)c1 | n | 82.9 | n | n | n | n | AHR act cf=85.7;PXR counter=54.8
Cn1ncnc2c(=O)n(C)c(=O)nc1-2 | 96.2 | n | 95.9 | 95.2 | n | 100.7
SMILES | SENP7 block | AHR act | SENP8 block-1 | SENP6 inh | EBI2 block | SENP8 block-2 | others
C=CCn1c(O)c(C(CC)=NCCc2c[nH]c3ccccc23)c(=O)[nH]c1=O | n | n | n | n | n | n
Cc1cc2c(C(C)C)c(O)c(O)c(C=O)c2c(O)c1-c1c(C)cc2c(C(C)C)c(O)c(O)c(C=O)c2c1O | x | x | x | x | n | 39.3
Cc1c2ccncc2c(C)c2c1[nH]c1ccccc12 | n | 66.7 | n | n | n | n
CCOC(=O)C1CCN(C(C)C(=O)c2c[nH]c3ccccc23)CC1 (configuration not stated) | n | n | n | n | n | n
CC(=O)NC1C(OC(=O)Cc2ccccc2)OC(COC(C)=O)C(OC(C)=O)C1OC(C)=O (configuration not stated) | n | n | n | n | n | n
CC1CCCC(C)N1/N=C/c1c[nH]c2ccc(Br)cc12 (configuration not stated) | n | 88.9 | n | n | n | n | AHR act cf=82.8;PXR counter=59.7
COc1cc(C2(C#N)CCN(C)CC2)cc(OC)c1OC | x | x | x | x | n | n
C[N+](C)(C)CC(=O)Nc1ccc(Cl)cc1C(=O)c1ccccc1 | n | n | n | n | n | n
CN1CCc2cc3c(c4c2C1Cc1ccccc1-4)OCO3 (configuration not stated) | 50.2 | n | 63.6 | 70.1 | n | n
O=[N+]([O-])NC1=NCN(Cc2ccco2)CN1Cc1ccco1 | n | n | n | n | n | n
O=C1CN=C(c2ccc(Cl)cc2)c2oc3ccccc3c2N1 | n | 103.6 | n | n | n | n | AHR act cf=118.7;PXR counter=31.3
O=c1c2cc(Br)ccc2[nH]c(=S)n1-c1ccccc1 | n | 50.4 | n | n | n | n
